The results in this text go back to PubChem BioAssay AID1835 (Johns Hopkins Ion Channel Center, 2009).

The structures appear in SMILES notation. Among all 2,400 compounds or so, about 750 (31%) were called active. The list shows a part of the results. Unmarked numbers belong to inactive results.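 How the source made its calls: active means median signal gain over dofetilide-blocked control wells reaching their mean plus 3 SD, so readout 1 at least 0; inactive means the rest.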

The target of the assay is Voltage-gated inwardly rectifying potassium channel KCNH2 (Homo sapiens) (UniProt Q12809). Put plainly: modulators restoring hERG flux under dofetilide – cell-based, thallium flux, duplicate retest, dofetilide IC70, confirmation (AID 1835). As to conditions: hERG cell line, FluxOR thallium flux, dofetilide-blocked; at 10 µM; stronger effect = higher value.
Sequence of Voltage-gated inwardly rectifying potassium channel KCNH2 (Homo sapiens) (Q12809 whole entry, looked up): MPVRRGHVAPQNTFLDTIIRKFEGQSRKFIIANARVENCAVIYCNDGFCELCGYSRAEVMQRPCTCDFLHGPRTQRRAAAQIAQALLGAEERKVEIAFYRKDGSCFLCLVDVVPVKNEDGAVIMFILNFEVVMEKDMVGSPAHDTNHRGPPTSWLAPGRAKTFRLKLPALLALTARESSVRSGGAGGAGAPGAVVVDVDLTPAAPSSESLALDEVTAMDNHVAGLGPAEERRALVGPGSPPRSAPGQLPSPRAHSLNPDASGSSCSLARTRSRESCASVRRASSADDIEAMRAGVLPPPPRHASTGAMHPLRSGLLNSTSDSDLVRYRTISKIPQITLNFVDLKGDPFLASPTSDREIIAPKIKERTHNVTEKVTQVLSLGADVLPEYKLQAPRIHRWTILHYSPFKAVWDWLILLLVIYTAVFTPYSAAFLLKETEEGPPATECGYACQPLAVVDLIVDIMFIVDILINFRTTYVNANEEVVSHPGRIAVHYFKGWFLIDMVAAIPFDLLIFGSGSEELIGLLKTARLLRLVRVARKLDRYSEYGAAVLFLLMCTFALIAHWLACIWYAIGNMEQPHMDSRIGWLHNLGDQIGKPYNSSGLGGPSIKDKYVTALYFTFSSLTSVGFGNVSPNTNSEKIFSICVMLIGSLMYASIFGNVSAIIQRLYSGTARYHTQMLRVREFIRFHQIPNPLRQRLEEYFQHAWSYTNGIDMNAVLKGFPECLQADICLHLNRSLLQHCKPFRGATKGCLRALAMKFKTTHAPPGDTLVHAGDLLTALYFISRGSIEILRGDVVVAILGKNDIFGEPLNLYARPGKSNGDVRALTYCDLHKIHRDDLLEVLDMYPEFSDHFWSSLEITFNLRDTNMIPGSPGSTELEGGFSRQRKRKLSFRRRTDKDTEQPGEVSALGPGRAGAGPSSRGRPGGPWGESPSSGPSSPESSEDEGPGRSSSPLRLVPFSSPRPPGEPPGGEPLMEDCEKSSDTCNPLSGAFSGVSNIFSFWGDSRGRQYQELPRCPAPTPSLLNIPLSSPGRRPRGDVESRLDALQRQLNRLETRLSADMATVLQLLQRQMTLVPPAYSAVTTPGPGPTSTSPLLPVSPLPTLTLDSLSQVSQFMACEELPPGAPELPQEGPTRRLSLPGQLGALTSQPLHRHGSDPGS
With `COc1ccc(S(=O)(=O)Nc2cccc(-n3cnnn3)c2)cc1`, the activity increase over dofetilide control, less the hit threshold was -20%. On to `Cc1cc([N+](=O)[O-])c(C)cc1-c1ccc(/C=N/NC(=O)Cn2nnnc2N)o1`, for which the activity increase over dofetilide control, less the hit threshold was 0% (active). On to `COc1ccc(NC(=O)CSCC(=O)Oc2c(OC)cccc2OC)cc1`, for which the activity increase over dofetilide control, less the hit threshold was -26%. For the molecule `C=CCn1c(=S)[nH]c2nc3c(cc2c1=O)CCCC3`, the activity increase over dofetilide control, less the hit threshold is -9%.

Take `COc1ccc(N2CCN(S(=O)(=O)c3ccc(Br)s3)CC2)cc1`: the activity increase over dofetilide control, less the hit threshold was -14%. With `COC(=O)CSc1nnc(COc2ccc3ccccc3c2)o1`, the activity increase over dofetilide control, less the hit threshold is -10%. With `CCc1ccc(/C=C/C(=O)c2cc(Br)ccc(=O)c2O)cc1`, the activity increase over dofetilide control, less the hit threshold is 13% (active). As for `COc1ccc(S(=O)(=O)c2snnc2C)cc1`, the activity increase over dofetilide control, less the hit threshold was -2%.

For `Cc1ccsc1/C=C1/SC(=O)N(CC(=O)N2CCCC2)C1=O`, the activity increase over dofetilide control, less the hit threshold was -4%. Take `CC(=O)Nc1ccccc1C(=O)C(=O)Nc1ccccc1`: the activity increase over dofetilide control, less the hit threshold is -23%. As to `O=C(Nc1nnc(-c2ccccc2)o1)c1ccc(Cl)cc1`, the activity increase over dofetilide control, less the hit threshold is -19%. For the molecule `CC1CCCC(C)N1S(=O)(=O)c1ccc(NC(=O)CCn2cnc3ccccc3c2=O)cc1` (stereo unspecified), the activity increase over dofetilide control, less the hit threshold was -12%.

On to `S=c1nc(Cc2ccccc2)[nH]c2ccccc12`, for which the activity increase over dofetilide control, less the hit threshold is 78% (active). `CCCCC1(O)CC(C(F)(F)F)=NN1C(=O)COc1ccccc1` (stereo unspecified): the activity increase over dofetilide control, less the hit threshold was 4% (active).

Regarding `CCOC(=O)c1cnc(-n2nc(C)cc2C)nc1Nc1cccc(C(=O)O)c1`, the activity increase over dofetilide control, less the hit threshold was -2%. Turning to `O=C1NC(=S)SC1=C1CCCCCC1`, the activity increase over dofetilide control, less the hit threshold was 53% (active). With `COc1ccc(N2C(=O)CCC(C(=O)O)C2c2ccc(F)cc2)cc1` (stereo unspecified) the figure was -5%; with `Fc1ccc(-n2cc(-c3ccccc3)c3c(=S)nc[nH]c32)cc1`, -1%; with `Cc1nnc(C)n1/N=C/c1cc(Br)cc(Br)c1O`, 15% (active).

Consider `Cc1ccc(S(=O)(=O)N(C)C)cc1NC(=S)NC(C)CCCC(C)C` (stereo unspecified), for which the activity increase over dofetilide control, less the hit threshold was -30%. In the case of `Cc1ccc(C(=O)Sc2cccccc2=O)cc1`, the activity increase over dofetilide control, less the hit threshold is 8% (active).

Regarding `O=C(N/N=C/c1cccs1)C(=O)Nc1cccc(Cl)c1`, the activity increase over dofetilide control, less the hit threshold is -6%. Take `Cn1nnnc1Sc1ncnc2scc(-c3ccc(F)cc3)c12`: the activity increase over dofetilide control, less the hit threshold is -12%.

`Brc1ccc(-c2csc(N3CCCCCC3)n2)cc1`: the activity increase over dofetilide control, less the hit threshold is -3%. Consider `CCc1cc2c(=O)n(CCC(C)C)c(=S)[nH]c2s1`, for which the activity increase over dofetilide control, less the hit threshold is 71% (active).

As for `Cc1cccc(NC(=S)NC(=O)c2cc(-c3ccccc3)nc3ccccc23)c1`, the activity increase over dofetilide control, less the hit threshold was 8% (active). With `NC(=O)CSc1nc2ccccc2c(=O)n1CCc1ccccc1`, the activity increase over dofetilide control, less the hit threshold was -8%. On to `O=C(NC(=S)N1CCN(C/C=C/c2ccccc2)CC1)c1ccc(Cl)nc1`, for which the activity increase over dofetilide control, less the hit threshold is -7%. Regarding `c1ccc(OCc2nn3c(Cn4cnc5ccccc54)nnc3s2)cc1`, the activity increase over dofetilide control, less the hit threshold was -10%. To `Cc1sc2nc(CN3CCOCC3)[nH]c(=S)c2c1C` belongs 92% (active). Take `Cc1ccccc1Cn1nc(C)c(NC(=O)c2ccccc2)c1C`: the activity increase over dofetilide control, less the hit threshold was 25% (active). Regarding `O=c1c2ccc(Cl)cc2nc(-c2cccc(C(F)(F)F)c2)n1O`, the activity increase over dofetilide control, less the hit threshold is 94% (active). Take `CCC1(c2ccc(Cl)cc2)NC(=S)N(c2ccccc2)N1` (stereo unspecified): the activity increase over dofetilide control, less the hit threshold is 96% (active). With `COc1ccc(CN(C)C(=O)c2cccc(NS(=O)(=O)c3ccccc3)c2)cc1F` the figure was -26%; with `COc1ccc(CCNC(=O)C(=O)Nc2ccc3c(c2)OCO3)cc1OC`, -22%.

Take `CC12CN3CC(C)(CN(C1)C3c1ccc3c(c1)OCO3)C2=O` (stereo unspecified): the activity increase over dofetilide control, less the hit threshold was -8%. As for `Clc1cccc(-c2ccc(C=Nc3ccc(N4CCOCC4)cc3)o2)c1Cl`, the activity increase over dofetilide control, less the hit threshold was -12%.

`S=c1nc(Cc2ccc(Cl)cc2)[nH]c2ccccc12`: the activity increase over dofetilide control, less the hit threshold is 90% (active).

`O=C(NNC(=O)c1ccc(Cl)cc1Cl)c1cnccn1`: the activity increase over dofetilide control, less the hit threshold was -16%.

On to `CCOc1ccc(-c2cccc(NC(=O)c3ccc(Br)o3)c2)nn1`, for which the activity increase over dofetilide control, less the hit threshold is -26%.

Regarding `Cc1nnc2ccc(-c3cccc(NC(=O)c4ccc(Cl)nc4)c3)nn12`, the activity increase over dofetilide control, less the hit threshold is -12%.

In the case of `COc1ccc(C)cc1NC(=O)C(=O)NNC(=O)c1ccco1`, the activity increase over dofetilide control, less the hit threshold is 55% (active). As to `O=C(NCCCN1CCOCC1)c1ccc(CS(=O)(=O)Cc2ccccc2Cl)o1`, the activity increase over dofetilide control, less the hit threshold was -11%. For `Cc1ccc(O)c(C(=O)CC(=O)c2ccccc2Cl)c1`, the activity increase over dofetilide control, less the hit threshold was -2%.

With `COc1ccc(C(=O)O/N=C(\N)c2ccccn2)cc1[N+](=O)[O-]`, the activity increase over dofetilide control, less the hit threshold was -11%.

For `CC(C)(C)c1ccc(C(=O)NC(=S)N2CCCCCC2)cc1`, the activity increase over dofetilide control, less the hit threshold was 16% (active).

For the molecule `C=CCc1cccc(C2Nc3ccccc3C(=O)N2O)c1O` (stereo unspecified), the activity increase over dofetilide control, less the hit threshold is 1% (active). In the case of `COc1ccc(-c2nc(=S)c3c([nH]2)Oc2ccc(C)cc2C3)cc1O`, the activity increase over dofetilide control, less the hit threshold is -22%. As for `C/C(=N\Nc1nc2ccccc2s1)c1ccc(Br)s1`, the activity increase over dofetilide control, less the hit threshold was -11%. As to `N=c1c2cn[nH]c2nc(SCC(=O)c2ccc(Br)cc2)n1-c1ccc(Br)cc1`, the activity increase over dofetilide control, less the hit threshold was -3%. To `Cc1csc2ncc(C(=O)N3c4ccccc4CC3C)c(=O)n12` (stereo unspecified) belongs -2%. With `COc1ccc(OC(=O)Cc2cccc3ccccc23)cc1` the figure was -13%; with `Cc1ccc(C(=O)NC2CCC(C)CC2)o1` (stereo unspecified), -23%. In the case of `O=[N+]([O-])c1cccc(/C=C/c2nc(C=Nc3ccccc3)c(O)o2)c1`, the activity increase over dofetilide control, less the hit threshold was -13%.

On to `CO/N=C(\CCC(=O)O)c1cccs1`, for which the activity increase over dofetilide control, less the hit threshold was -20%.

For the molecule `C/C(=N\NC(=O)c1ccc(NS(=O)(=O)c2cccs2)cc1)c1ccc2c(c1)OCO2`, the activity increase over dofetilide control, less the hit threshold is -17%. In the case of `S=c1[nH]nc(-c2ccccc2)n1/N=C/c1ccc(-c2ccccc2Cl)o1`, the activity increase over dofetilide control, less the hit threshold was -4%. To `COc1cc(OC)c(C2=NOC(C(=O)Nc3ccc4c(c3)OCO4)C2)cc1Cl` (stereo unspecified) belongs -21%; to `CCC1(c2ccc(Cl)cc2)NC(=S)N(c2ccc(C)c(C)c2)N1` (stereo unspecified), 100% (active); to `CCOC(=O)N1CCN(C(=O)CN(c2ccc(OCC)cc2)S(C)(=O)=O)CC1`, -19%.

Turning to `Cc1cc(C)cc(NC(=O)CSc2nnc(CN3CCOCC3)n2C)c1`, the activity increase over dofetilide control, less the hit threshold is -13%. With `O=C(CCNS(=O)(=O)c1ccc(Cl)cc1)OCC(=O)N1CCN(C(=O)c2ccco2)CC1` the figure was -17%.

Consider `CCSc1nnc(NC(=O)Cn2cnc3c2c(=O)n(C)c(=O)n3C)s1`, for which the activity increase over dofetilide control, less the hit threshold was -22%.

In the case of `O=C(O)c1ccc(N=NNc2cccc([N+](=O)[O-])c2)cc1`, the activity increase over dofetilide control, less the hit threshold is -2%. For the molecule `CC1(C)CC(NC(=O)c2ccc(Cl)cc2Cl)CC(C)(C)N1`, the activity increase over dofetilide control, less the hit threshold is 2% (active). In the case of `COc1ccc(Cc2c(O)nc(SCC(C)C)[nH]c2=O)cc1`, the activity increase over dofetilide control, less the hit threshold is -18%.
